# Test results published in PubChem BioAssay (EPA / NIEHS).
# Inconclusive results are not listed. Where a structure was tested more than once in an assay, its records may differ in their call. Calls of active or inactive are those of the source. The calls were made as follows, unless noted: active = hit-call score of the fitted dose curve at least 0.9, where 1 is the maximum; inactive = score below 0.9.
# Assay: CCTE_Shafer_MEA_dev_LDH: CCTE's Lactate Dehydrogenase Assay for Cytotoxicity in the Neural Network Formation Assay, Shafer Lab (AID 2284068; active = hit-call score of the fitted dose curve at least 0.9, where 1 is the maximum;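 also: exposure for twelve days from plating with re-dosing on DIV 5 and 9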)
# Method in brief: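 Cytotoxicity companion to network-formation recordings: rat cortical neurons received compound over 12 days of development, re-dosed at DIV 5 and 9 feeds. Viability was inferred from LDH enzyme activity relative to DMSO.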
Structure (SMILES),outcome,AC50
OCC(F)(F)C(F)(F)C(F)(F)C(F)F,inactive,–
CC(CCl)OP(=O)(OC(C)CCl)OC(C)CCl (stereo unspecified),inactive,50 µM (active)
O=C(O)C=C(C(F)(F)F)C(F)(F)F,inactive,–
O=C(O)C(F)(F)C(F)(F)C(F)F,inactive,–
FC(F)(F)C(F)(F)C(F)(F)C(F)(F)C(F)(F)CCI,–,21.8 µM (active)
OCCCC(F)(F)C(F)(F)C(F)(F)F,inactive,–
O=C(O)C(F)(F)C(F)(F)C(F)(F)F,inactive,–
Cc1ccc(S(=O)(=O)OCC(F)(F)C(F)(F)C(F)(F)C(F)(F)C(F)(F)C(F)F)cc1,inactive,–
OCC(F)(F)C(F)(F)C(F)(F)C(F)(F)C(F)(F)C(F)F,inactive,–
O=C(O)C(F)(F)C(F)(F)C(F)(F)C(F)(F)C(F)(F)C(F)(F)C(F)(F)C(F)(F)Cl,inactive,–
O=P(O)(O)OCCC(F)(F)C(F)(F)C(F)(F)C(F)(F)C(F)(F)C(F)(F)F,–,21.5 µM (active)
O=C(O)C(F)(F)C(F)(F)C(F)(F)C(F)(F)C(F)(F)C(F)(F)C(F)(F)C(F)(F)C(F)(F)C(F)F,inactive,–
OC[C@@H](O)[C@@H](O)[C@H](O)[C@@H](O)CO,inactive,–
COC(=O)CCC(F)(F)C(F)(F)C(F)(F)C(F)(F)F,inactive,–
N=C(N)C(F)(F)C(F)(F)C(F)(F)C(F)(F)C(F)(F)C(F)(F)C(F)(F)F,–,24.5 µM (active)
CC(C)(C)C(=O)CC(=O)C(F)(F)C(F)(F)C(F)(F)F,–,21.9 µM (active)
O=S(=O)(OCC(F)F)C(F)(F)F,inactive,–
C=CC(=O)OCC(F)(F)C(F)(F)C(F)(F)C(F)(F)COC(=O)C=C,–,4.28 µM (active)

# Assay: CCTE_Shafer_MEA_dev_AB: CCTE's Alamar Blue Assay for Cytotoxicity in the Neural Network Formation Assay, Shafer Lab (AID 2284083; active = hit-call score of the fitted dose curve at least 0.9, where 1 is the maximum;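 also: resazurin reduction fluorescence as viability of cultured neurons; twelve days of exposure from plating with re-dosing on DIV 5 and 9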)
# Method in brief: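 Fluorescent resazurin reduction serves as the viability read-out, with DMSO as negative control and baseline. Cells were primary rat cortical neurons grown on MEA plates and dosed from day 0 to day 12, treatment renewed on DIV 5 and 9.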
Structure (SMILES),outcome,AC50
OCC(F)(F)C(F)(F)C(F)(F)C(F)F,inactive,–
CC(CCl)OP(=O)(OC(C)CCl)OC(C)CCl (stereo unspecified),inactive,–
FC(F)(F)C(F)(F)C(F)(F)C(F)(F)C(F)(F)CCI,–,23.9 µM (active)
OCC(F)(F)C(F)(F)C(F)(F)C(F)(F)C(F)(F)C(F)F,inactive,–
O=P(O)(O)OCCC(F)(F)C(F)(F)C(F)(F)C(F)(F)C(F)(F)C(F)(F)F,–,24.7 µM (active)
O=C(O)C(F)(F)C(F)(F)C(F)(F)C(F)(F)C(F)(F)C(F)(F)C(F)(F)C(F)(F)C(F)(F)C(F)F,inactive,–
OC[C@@H](O)[C@@H](O)[C@H](O)[C@@H](O)CO,inactive,–
OCC(F)(F)C(F)(F)C(F)(F)F,inactive,–
N=C(N)C(F)(F)C(F)(F)C(F)(F)C(F)(F)C(F)(F)C(F)(F)C(F)(F)F,–,23.9 µM (active)
CC(C)(C)C(=O)CC(=O)C(F)(F)C(F)(F)C(F)(F)F,–,23.9 µM (active)
C=CC(=O)OCC(F)(F)C(F)(F)C(F)(F)C(F)(F)COC(=O)C=C,–,4.78 µM (active)

# Assay: CCTE_Shafer_MEA_dev_mutual_information_norm: CCTE's Neural Network Formation Assay for Mutual Information Normalization, Shafer Lab (AID 2284091);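 as to AC50: mutual information between electrodes summarised as area under curve across four recording days; potency is for a decrease in mutual information relative to DMSO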
# Method in brief: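 Exposure of primary rat cortical neurons began at plating and ran to DIV 12, with full media and treatment renewal after DIV 5 and 9 recordings. Mutual information AUC (DIV 5–12) was analysed for loss versus DMSO.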
Structure (SMILES),outcome,AC50
OCC(F)(F)C(F)(F)C(F)(F)C(F)F,inactive,–
CC(CCl)OP(=O)(OC(C)CCl)OC(C)CCl (stereo unspecified),inactive,–
O=C(O)C=C(C(F)(F)F)C(F)(F)F,inactive,–
O=C(O)C(F)(F)C(F)(F)C(F)F,inactive,–
FC(F)(F)C(F)(F)C(F)(F)C(F)(F)C(F)(F)CCI,inactive,–
OCCCC(F)(F)C(F)(F)C(F)(F)F,inactive,–
O=C(O)C(F)(F)C(F)(F)C(F)(F)F,inactive,–
Cc1ccc(S(=O)(=O)OCC(F)(F)C(F)(F)C(F)(F)C(F)(F)C(F)(F)C(F)F)cc1,inactive,–
OCC(F)(F)C(F)(F)C(F)(F)C(F)(F)C(F)(F)C(F)F,inactive,–
O=C(O)C(F)(F)C(F)(F)C(F)(F)C(F)(F)C(F)(F)C(F)(F)C(F)(F)C(F)(F)Cl,inactive,–
O=P(O)(O)OCCC(F)(F)C(F)(F)C(F)(F)C(F)(F)C(F)(F)C(F)(F)F,inactive,–
O=C(O)C(F)(F)C(F)(F)C(F)(F)C(F)(F)C(F)(F)C(F)(F)C(F)(F)C(F)(F)C(F)(F)C(F)F,inactive,–
OC[C@@H](O)[C@@H](O)[C@H](O)[C@@H](O)CO,inactive,–
NC(=O)C(F)(F)C(F)(F)C(F)(F)C(F)(F)F,inactive,–
O=S(=O)(OCCOC(F)(F)F)C(F)(F)F,inactive,–
OCC(F)(F)C(F)(F)C(F)(F)F,inactive,–
COC(=O)CCC(F)(F)C(F)(F)C(F)(F)C(F)(F)F,inactive,–
N=C(N)C(F)(F)C(F)(F)C(F)(F)C(F)(F)C(F)(F)C(F)(F)C(F)(F)F,inactive,–
CC(C)(C)C(=O)CC(=O)C(F)(F)C(F)(F)C(F)(F)F,inactive,–
FC(F)(F)C(F)(F)CNCC(F)(F)C(F)(F)F,inactive,–
O=S(=O)(OCC(F)F)C(F)(F)F,inactive,–
C=CC(=O)OCC(F)(F)C(F)(F)C(F)(F)C(F)(F)COC(=O)C=C,–,2.2 µM (active)
FC(F)(F)C(F)(F)C(F)(F)C(F)(F)C(F)(F)C(F)(F)CC1CO1 (stereo unspecified),inactive,–

# Assay: CCTE_Shafer_MEA_dev_correlation_coefficient_mean: CCTE's Neural Network Formation Assay for Mean Correlation Coefficient, Shafer Lab (AID 2284093);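 as to AC50: well mean pairwise spike train correlation integrated as AUC over recording days 5 to 12; potency fitted for loss of correlation relative to DMSO vehicle wells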
# Method in brief: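 Read-out: well-mean correlation coefficient of spike trains between electrode pairs, collapsed over four recording days as trapezoidal area-under-the-curve. Developing rat cortical neuron networks grown on MEAs received test chemical continuously from plating.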
Structure (SMILES),outcome,AC50
OCC(F)(F)C(F)(F)C(F)(F)C(F)F,inactive,–
CC(CCl)OP(=O)(OC(C)CCl)OC(C)CCl (stereo unspecified),inactive,–
O=C(O)C=C(C(F)(F)F)C(F)(F)F,inactive,–
O=C(O)C(F)(F)C(F)(F)C(F)F,inactive,–
FC(F)(F)C(F)(F)C(F)(F)C(F)(F)C(F)(F)CCI,–,25.2 µM (active)
OCCCC(F)(F)C(F)(F)C(F)(F)F,inactive,–
O=C(O)C(F)(F)C(F)(F)C(F)(F)F,inactive,–
Cc1ccc(S(=O)(=O)OCC(F)(F)C(F)(F)C(F)(F)C(F)(F)C(F)(F)C(F)F)cc1,inactive,–
OCC(F)(F)C(F)(F)C(F)(F)C(F)(F)C(F)(F)C(F)F,inactive,–
O=C(O)C(F)(F)C(F)(F)C(F)(F)C(F)(F)C(F)(F)C(F)(F)C(F)(F)C(F)(F)Cl,inactive,–
O=P(O)(O)OCCC(F)(F)C(F)(F)C(F)(F)C(F)(F)C(F)(F)C(F)(F)F,inactive,–
O=C(O)C(F)(F)C(F)(F)C(F)(F)C(F)(F)C(F)(F)C(F)(F)C(F)(F)C(F)(F)C(F)(F)C(F)F,inactive,–
OC[C@@H](O)[C@@H](O)[C@H](O)[C@@H](O)CO,inactive,–
NC(=O)C(F)(F)C(F)(F)C(F)(F)C(F)(F)F,inactive,–
O=S(=O)(OCCOC(F)(F)F)C(F)(F)F,inactive,–
OCC(F)(F)C(F)(F)C(F)(F)F,inactive,–
COC(=O)CCC(F)(F)C(F)(F)C(F)(F)C(F)(F)F,inactive,–
N=C(N)C(F)(F)C(F)(F)C(F)(F)C(F)(F)C(F)(F)C(F)(F)C(F)(F)F,–,15 µM (active)
CC(C)(C)C(=O)CC(=O)C(F)(F)C(F)(F)C(F)(F)F,–,24.1 µM (active)
FC(F)(F)C(F)(F)CNCC(F)(F)C(F)(F)F,inactive,–
O=S(=O)(OCC(F)F)C(F)(F)F,inactive,–
C=CC(=O)OCC(F)(F)C(F)(F)C(F)(F)C(F)(F)COC(=O)C=C,–,4.1 µM (active)
FC(F)(F)C(F)(F)C(F)(F)C(F)(F)C(F)(F)C(F)(F)CC1CO1 (stereo unspecified),inactive,–
